Measured values published in PubChem BioAssay (Tox21).
Inconclusive results are not listed. A call without a number means that no potency is given here. Values without a mark were called inactive. Active and inactive are the calls of the source. Calls follow the shape of the full dose curve.

experiment: qHTS assay for small molecule disruptors of the mitochondrial membrane potential - cell viability (AID 720634); conditions: HepG2 viability, ATP luminescence (CellTiter-Glo), 1 h; series mostly up to 83.2 µM; activity change, negative = cytotoxicity: at the top concentration; also: nearly all actives have a fitted effect of over 20% in size;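 as to activity change, negative = cytotoxicity: human HepG2 liver cancer cells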
Source text: U.S. Tox21 Program National Center for Advancing Translational Sciences [NCATS] NIH Chemical Genomics Center [NCGC] U.S. Environmental Protection Agency [EPA] National Institutes of Environmental Health Sciences [NIEHS] National Toxicology Program [NTP] U.S. Food and Drug Administration [FDA] Tox21 Assay Overview: Mitochondrial membrane potential (MMP), one of the parameters for mitochondrial function, is generated by mitochondrial electron transport chain that creates an electrochemical gradient by a series of redox reactions. This gradient drives the synthesis of ATP, a crucial molecule for various cellular processes. Measuring MMP in living cells is commonly used to assess the effect of chemicals on mitochondrial function; decreases in MMP can be detected using lipophilic cationic fluorescent dyes. […] The dye accumulates in the mitochondria of healthy cells as aggregates, with red fluorescence. The mitochondrial potential decreases and the dye could not accumulate in the mitochondria and remains in the cytoplasm in monomers, with green fluorescence. In addition to the mitochondrial potential assay, these cells were also used to test the cytotoxicity by determining the cell viability in the culture based on the quantitation of ATP present. The cytotoxicity was measured in the same assay well of MMP assay.
Tox21 Assay Protocol Summary: 2,000 HepG2 cells in 5 uL/well were dispensed into black, clear-bottom 1536-well plates using a Multidrop Combi (Thermo Scientific) dispenser. The assay plates were incubated for an overnight at 37 C to allow cells to attach to the wells, followed by the transfer of 23 nL compound or DMSO vehicle by a pin tool (Kalypsys). The plates were incubated for 1 hr at 37 C and 5% CO2, followed by the addition of 5 uL of 2X m-MPI dye into each well using Flying Reagent Dispenser (Aurora Discovery) and then CellTiter-Glo reagent was added at 4 uL/well and incubated 30 min at room temperature. Then luminescence intensity was quantified on a ViewLux CCD-based plate reader.
Potency is read from the fitted curve at half-maximal effect.

SMILES | Potency | activity change, negative = cytotoxicity
O=S(=O)(O)CCS | inactive | 
Cc1ccc(N)c(S(=O)(=O)O)c1 | inactive | 
O=C(c1cc(O)c(O)c(O)c1)c1ccc(O)c(O)c1O | inactive | 
O=C(O)c1ccc([N+](=O)[O-])cc1 | inactive | 
CNC[C@H](O)[C@@H](O)[C@H](O)[C@H](O)CO | inactive | 
O=Nc1ccc(O)cc1 | inactive | 
CC1=C(/C=C/C(C)=C/C=C/C(C)=C/CO)C(C)(C)CCC1 | inactive | 
Cn1c([N+](=O)[O-])cnc1COC(N)=O | inactive | 
C=C(C)C(=O)OCCC[Si](OC)(OC)OC | inactive | 
OCCOCCOCCOCCO | inactive | 
CC(C)Cc1ccccc1 | inactive | 
CS(=O)(=O)c1ccc([C@@H](O)[C@@H](CO)NC(=O)C(Cl)Cl)cc1 | inactive | 
CCCCC/C=C\C/C=C\CCCCCCCC(=O)OC | inactive | 
Oc1ccc2ccccc2c1N=Nc1ccccc1 | 27.3 µM (active) | 
CC(=O)CCc1ccccc1 | inactive | 
CCCCC(CC)COC(C)=O (stereo not given) | inactive | 
COC(=O)c1ccc(C(=O)OC)cc1 | inactive | 
COCC(=O)O | inactive | 
CCCCOCCOCCOC(=O)CCCCC(=O)OCCOCCOCCCC | inactive | 
CCOC(=O)C1OC1c1ccccc1 (stereo not given) | inactive | 

SMILES | Potency | activity change, negative = cytotoxicity
CCOC(=O)/C=C\C(=O)OCC | inactive | 
OC[C@@H](O)[C@H](O)[C@H](O)[C@@H](O)CO | inactive | 
CC(C)n1c(/C=C/[C@@H](O)C[C@@H](O)CC(=O)O)c(-c2ccc(F)cc2)c2ccccc21 | inactive | 
CCCCCCCCCCC=CC1CC(=O)OC1=O (stereo not given) |  | 11.5%
NC(=O)/N=N/C(N)=O | inactive | 
CCCCCCCCC | inactive | 
C/C=C(C)/C=C/C=C(C)C | inactive | 
CN(C)c1cccc(O)c1 | inactive | 
CCCCC(CC)C(=O)OCCOCCOCCOC(=O)C(CC)CCCC (stereo not given) |  | -11.7% [at 95.3 µM]
O=C(Cl)c1c(Cl)c(Cl)c(C(=O)Cl)c(Cl)c1Cl | inactive | 
O=C(O)c1cc(-c2ccccc2)nc2ccccc12 | inactive | 
NCCc1ccc(O)c(O)c1 | inactive | 
CC(C)NCC(O)COc1cccc2ccccc12 (stereo not given) | inactive | 
CCCCCCCCCCCCOCC1CO1 (stereo not given) | inactive | 
Cc1cc(=O)[nH]c(C(C)C)n1 | inactive | 
O=C1CCCCC1 | inactive | 
CCc1ccc(O)cc1 | inactive | 
COC(=O)Nc1nc2ccc(Sc3ccccc3)cc2[nH]1 | inactive | 
COCC(C)O (stereo not given) | inactive | 
CN(CCOc1ccc(CC2SC(=O)NC2=O)cc1)c1ccccn1 (stereo not given) |  | -6.9%
